Only some compounds are listed: those with a hit (about 21% of all), similar ones and a draw of the others.
NS1 function inh: qHTS Assay for Inhibitors of Influenza NS1 Protein Function. Potency, µM (titrated, usually from 46.1 µM). 270,000 compounds, 0.4% hits. AID 2326, 2010; calls by dose curve; note: actives are rising curves; nearly all actives have a fitted effect of over 50% in size
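S. cerevisiae expressing influenza A NS1, grown in glucose, washed, then diluted 1:100 into pH 6.0 -URA galactose medium with 23 nl compound. Growth recovery read as OD600; NS1-free strain serves as control.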
Sm TGR inh: qHTS Assay for the Inhibitors of Schistosoma Mansoni Peroxiredoxins. Schistosoma mansoni thioredoxin glutathione reductase (TGR), Q962Y6. purified TGR, DTNB reduction, TNB absorbance 405 nm. Potency, µM (titrated, usually from 114 µM), hits mostly inhibitors. 360,000 compounds, 3% hits. AID 485364, 2010; note: nearly all actives have a fitted effect of over 60% in size
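First, TGR (20 nM dispensed) and NADPH were mixed with compound. Second, a 15 min room-temperature incubation followed. Third, further NADPH and then DTNB were added to start the reaction. Finally, TNB absorbance was monitored kinetically.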
Cycloheximide cs: Cycloheximide Counterscreen for Small Molecule Inhibitors of Shiga Toxin | cell reporter, cycloheximide protein synthesis inhibition counterscreen | max response, % | 300,000 compounds, 12% hits | AID 2314, 2010; in the data active = max response mostly above about 13%, no sharp cut-off; inactive = mostly below about 14%; note: read at 38.3 µM for the half of the compounds with a filed dose
Pf growth 48h: Primary qHTS for delayed death inhibitors of the malarial parasite plastid, 48 hour incubation | Potency, µM (highest dose often 28.7 µM), hits mostly inhibitors | P. falciparum luciferase growth in erythrocytes, 48 h | 310,000 compounds, 5.9% hits | AID 504832, 2011
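Luminescence readout; reporter = integrated firefly luciferase in P. falciparum. RBC culture at 2% hematocrit, 0.1% parasitemia final, 37 C/5% CO2; decreased signal taken as growth inhibition.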
Pf growth 96h: Primary qHTS for delayed death inhibitors of the malarial parasite plastid, 96 hour incubation | P. falciparum luciferase reporter growth, 96 h | AID 504834, 2011 | Potency, µM (doses to about 28.7 µM), usual class: inhibitors | 320,000 compounds, 6.9% hits
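Erythrocytes infected with luciferase-expressing P. falciparum were dispensed at 2% hematocrit and 0.05% parasitemia (final), then incubated with compounds 96 hours at 37 C in 5% CO2. Luminescence after detection reagent addition reported growth.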
Shiga inhibitor: A qHTS for Small Molecule Inhibitors of Shiga Toxin. AID 2315, 2010. Vero cells, Shiga toxin protein synthesis inhibition reporter. inhibition, % at 38.7 µM. 290,000 compounds, 9.2% hits; in the data active = inhibition mostly above about 28%, no sharp cut-off; inactive = mostly below about 43%
Of the large screens only hits and unclear results are named; the others gave an inactive call. Unless noted, calls come from the whole dose curve; as a rule, active = well fitted curve in the direction sought with a large enough effect; inconclusive = small, poorly fitted or top-dose-only effect, or another doubt; inactive = no such curve, though single readings can be large; an effect the other way counts as inactive or inconclusive.

COc1ccc(Cn2cc(S(=O)(=O)c3ccc(Cl)cc3)c(=O)c3cc4c(cc32)OCO4)cc1	none (no result: NS1 function inh, Cycloheximide cs, Pf growth 48h, Pf growth 96h, Shiga inhibitor)
O=C(CCS(=O)(=O)Cc1ccccc1)N1CCc2ccccc2C1	Sm TGR inh 28µM (no result: Pf growth 96h)
Cc1c(C(=O)NCc2ccccn2)oc2ccc(S(=O)(=O)N3CCC4(CC3)OCCO4)cc12	Pf growth 48h 13.1µM, Pf growth 96h inconclusive (no result: NS1 function inh)
COc1ccc(NC(=O)C2CCCO2)c(OC)c1 (stereo not drawn)	Pf growth 96h inconclusive
COc1ccccc1NC(CC(=O)c1ccccc1)C(=O)OCC(=O)c1ccc(Br)cc1 (stereo not drawn)	Cycloheximide cs 102, Shiga inhibitor 115
Cc1cc(C)n(-c2ccc(C(=O)O)cc2)n1	Pf growth 96h 1.9µM
Cc1cc(=O)oc2cc3c(cc12)OCCN3	none
CCOc1ccc(S(=O)(=O)Nc2ccc3c(c2)c(C(C)=O)c(C)n3S(=O)(=O)c2ccc(OCC)cc2)cc1	none (no result: NS1 function inh, Cycloheximide cs, Pf growth 48h, Pf growth 96h, Shiga inhibitor)
COc1ccc(-c2nc(SCC(=O)NC(C)CCc3ccccc3)n[nH]2)cc1 (stereo not drawn)	none (no result: NS1 function inh, Cycloheximide cs, Pf growth 48h, Pf growth 96h, Shiga inhibitor)
COc1ccc(Cc2nc3ccc(C(=O)NCCc4ccc(Cl)cc4)cc3o2)cc1	none (no result: NS1 function inh, Cycloheximide cs, Pf growth 48h, Pf growth 96h, Shiga inhibitor)
CC(=O)Nc1ccc2nc3c(=O)n(C)c(=O)n(C)c3nc2c1	none
COc1ccc(C(=O)Cn2nnc(-c3ccccc3NC(=O)C3CCCCC3)n2)cc1	Pf growth 48h 12µM (no result: Pf growth 96h)
O=C(NCCc1ccccc1)C1(c2ccccc2)CCCC1	Pf growth 96h 13µM (no result: Shiga inhibitor)
Cc1ccc(-n2c(SCC(=O)NCc3ccco3)nc3nc4c(cc3c2=O)COC(C)(C)C4)cc1	Sm TGR inh 22µM, Pf growth 48h 9.3µM
Cc1oc(S(=O)(=O)N2CCCCC2)cc1NC(=O)Nc1ccc(F)cc1	Sm TGR inh 10µM, Pf growth 48h inconclusive, Pf growth 96h 5.9µM
COc1ccc(C(=O)NC(=S)N2CCCC2)cc1	Pf growth 96h 13µM
COc1ccc(/C=N/NC(=O)c2cccnc2)cc1O	Cycloheximide cs 19 (no result: Shiga inhibitor)
COc1cc(OC)cc(C(=O)N2CCCC(c3nc(-c4ccc(C)o4)no3)C2)c1 (stereo not drawn)	none
COC(=O)COc1ccc(S(=O)(=O)NCc2ccccn2)cc1	none
Cc1cccc(/C(N)=N/OC(=O)COc2ccc(Cl)c(C)c2)c1	none
CCOc1ccc(-c2c(C)nn3c(C)c(C(=O)NCCc4ccc(C)cc4)cnc23)cc1OCC	none (no result: NS1 function inh, Cycloheximide cs, Pf growth 48h, Pf growth 96h, Shiga inhibitor)
O=C(c1ccco1)c1cn(CC(=O)N2CCCCCC2)c2ccccc12	Pf growth 48h inconclusive
Cc1ccc(C(C)NC(=O)c2ccc3c(c2)OCO3)cc1C (stereo not drawn)	Pf growth 96h inconclusive
CC1CCCN(C(=S)Nc2ccc3nc4n(c(=O)c3c2)CCCCC4)C1 (stereo not drawn)	none
COc1ccc(C2CC(=O)C3=C(C2)Nc2ccccc2NC3c2coc3ccccc3c2=O)cc1OC (stereo not drawn)	Pf growth 48h 7.4µM
Cc1ccc(/C=C/C(=O)c2c(C)cc(C)[nH]c2=O)cc1	Pf growth 48h inconclusive, Pf growth 96h inconclusive
COc1cccc(CC(NC(C)=O)C(=O)NC2CCN(c3c(Cc4ccccc4)c(C)nc4ncnn34)CC2)c1OC (stereo not drawn)	Pf growth 48h 5.9µM, Pf growth 96h inconclusive
Cc1cccnc1Nc1nc(-c2ccc(O)cc2)cs1	Cycloheximide cs 49.7, Shiga inhibitor 156.6 (no result: Pf growth 96h)
Cc1cc(NC(=O)OC2CCCCC2)ccc1[N+](=O)[O-]	Cycloheximide cs 55, Shiga inhibitor 123
CCC(=O)Nc1ccc(NCc2ccc(-c3ccccc3)cc2)cc1	Pf growth 96h inconclusive
Cc1cc(C)c2oc(=O)cc(CN3CCC(C)CC3)c2c1	Pf growth 48h 10.4µM, Pf growth 96h inconclusive
S=C(Nc1ccccc1Cl)N1CCC(c2ccccc2)C1 (stereo not drawn)	Cycloheximide cs 44, Shiga inhibitor 131 (no result: NS1 function inh)
CCn1nc(C(=O)Nc2nc(-c3ccccn3)cs2)c2ccccc2c1=O	Pf growth 48h 2.3µM, Pf growth 96h 2.6µM (no result: NS1 function inh, Cycloheximide cs, Shiga inhibitor)
CC[n+]1c(C)n(C)c2cc(S(=O)(=O)N(C)C)ccc21	Sm TGR inh 50µM
COc1ccc2nc(NC(=O)C3CCCO3)sc2c1 (stereo not drawn)	Cycloheximide cs 65, Pf growth 96h inconclusive, Shiga inhibitor 101
CCCCC(=O)NC(NC(=S)N1CCCCCC1)C(Cl)(Cl)Cl (stereo not drawn)	Pf growth 48h inconclusive
CCCCC(C(=O)O)C(C)CC(=O)NNC(=O)c1ccco1 (stereo not drawn)	none
CCOc1ccc(-c2cc(C(=O)NN3CCN(C)CC3)c3cc(Cl)ccc3n2)cc1	Pf growth 48h 2.3µM, Pf growth 96h 4.1µM
Cc1ccc(NC(=O)c2cccc(OCc3c(C)noc3C)c2)cc1	Cycloheximide cs 29 (no result: Pf growth 48h)
CC(NC(=O)CN1C(=O)NC2(CCCCCC2)C1=O)c1ccccc1Cl (stereo not drawn)	none (no result: NS1 function inh, Cycloheximide cs, Shiga inhibitor)
O=[N+]([O-])c1ccc(S(=O)(=O)N2CCN(C3CCN(Cc4ccccc4)CC3)CC2)cc1	Pf growth 48h inconclusive
Cc1ccsc1/C=N/N=C1\C(=O)Nc2ccccc21	Cycloheximide cs 40, Shiga inhibitor 49
CC(C)(C)c1cc(CCC(=O)NCc2ccncc2)cc(C(C)(C)C)c1O	Cycloheximide cs 19.5, Pf growth 48h inconclusive, Pf growth 96h inconclusive
O=C(Cc1c(F)cccc1Cl)Nc1ccccc1N1CCCCC1	Pf growth 96h 13µM
N#C/C(=C\c1ccc(Cl)cc1)C(=O)NCC1CCCO1 (stereo not drawn)	none (no result: NS1 function inh, Cycloheximide cs, Pf growth 48h, Pf growth 96h, Shiga inhibitor)
CCc1cc(CNC(=O)CC2C(=O)NCCN2Cc2ccc(-c3ccccc3)cc2)on1 (stereo not drawn)	Sm TGR inh inconclusive, Pf growth 96h 2.08µM
Cc1ccc(S(=O)(=O)N/N=C/c2ccccc2O)cc1[N+](=O)[O-]	Cycloheximide cs 39, Shiga inhibitor 69 (no result: NS1 function inh)
CSc1cccc(NC(=O)C2CC(=O)N(Cc3ccccc3)C2)c1 (stereo not drawn)	Pf growth 48h inconclusive
Cc1cccc(CNC(=O)c2cnc3sc(N4CCOCC4)nn3c2=O)c1	none (no result: NS1 function inh, Cycloheximide cs, Pf growth 48h, Pf growth 96h, Shiga inhibitor)
O=C(Nc1nnc(CC2=CCCCC2)s1)Nc1ccccc1F	none
CC(=O)c1cccc(NC(=O)c2sc(Cl)nc2C)c1	Pf growth 96h inconclusive (no result: Shiga inhibitor)
N#CCSc1nc2cc(C(=O)N3CCCC3)ccc2c(=O)n1Cc1ccccc1	Pf growth 48h inconclusive
C/C(=N\NC(=O)c1ccoc1C)c1ccccc1	Cycloheximide cs 44, Shiga inhibitor 64
Cc1ccc(NC(=O)C2C3C=CC4(O3)C2C(=O)N(CCN2CCOCC2)C4C(=O)NC2CCCCC2)cc1C (stereo not drawn)	Pf growth 96h inconclusive
Cc1ccc(OCC(O)CN2CCOCC2)cc1C (stereo not drawn)	none
COC(=O)c1ccc2c(c1)NC1=C(C(=O)CC(C)(C)C1)C(c1ccncc1)N2 (stereo not drawn)	Cycloheximide cs 42, Shiga inhibitor 84
O=C(c1cccc2ccccc12)C1CCCN(C(=O)CCc2cnccn2)C1 (stereo not drawn)	Cycloheximide cs 15.1, Pf growth 96h inconclusive
CN(C)c1ccc(/C=C/c2nnnn2-c2ccccc2)cc1	Cycloheximide cs 60.6, Pf growth 96h 13.1µM, Shiga inhibitor 108.4
